Source: ChEMBL document CHEMBL1157539, “Thousands of chemical starting points for antimalarial lead identification” (Nature, 2010)

Assays:
Assay type in all cases: functional
Plasmodium falciparum [1] = assay: GSK_TCMDC: Inhibition of Plasmodium falciparum 3D7 in whole red blood cells, using parasite LDH activity as an index of growth. Test compounds present at 2uM
Plasmodium falciparum [2] = assay: GSK_TCMDC: Inhibition of Plasmodium falciparum Dd2 in whole red blood cells, using parasite LDH activity as an index of growth. Test compounds present at 2uM
HepG2 = assay: GSK_TCMDC: Percent inhibition of human HepG2 cell line. Test compounds present at 10uM.

Compound | Inhibition (Plasmodium falciparum [1]) | Inhibition (Plasmodium falciparum [2]) | Inhibition (HepG2)
COc1ccccc1-n1ccnc1SCC(=O)Nc1cccc(C(F)(F)F)c1 | 95% | 96% | 1%
COc1ccccc1-c1csc(C(=O)NCC2CCN(Cc3ccc(C(C)C)cc3)C2)c1.O=C(O)C(F)(F)F (stereo not given) | 81% | 6% | 24%
NC1=NC(c2ccccc2)(c2ccccc2)C(=O)N1C1CCCCC1.O=CO | 100% | 87% | 13%
O=C(Nc1cccc(C(F)(F)F)c1)c1ccc(S(=O)(=O)NCC2CCCN2CC2CCCCC2)cc1.O=C(O)C(F)(F)F (stereo not given) | 98% | 3% | 14%
Cc1ccc(-c2cccc3c(NC(=O)Nc4ccc5nccc(N6CCN(C)CC6)c5c4)cccc23)cn1.Cl | 90% | 89% | 6%
Fc1cccc(COc2ccc(Nc3ncnc4sc(C#C[C@H]5CC[C@H](CN6CCOCC6)N5)cc34)cc2Cl)c1 | 92% | 23% | 16%
O=C(NCc1ccc(F)cc1)c1cnc(N2CCN(c3ccncc3)CC2)c(Cl)c1.O=C(O)C(F)(F)F | 98% | 44% | 30%
O=C(Nc1ccc2nc3n(c(=O)c2c1)CCCCC3)C(=O)N1CCC(Cc2ccccc2)CC1 | 91% | 70% | 12%
COc1ccc(CCNCCCCNCCc2ccc(OC)c3ccccc23)c2ccccc12.CS(=O)(=O)O | 100% | 33% | 100%
COCCOc1ccc(C(F)(F)F)cc1NC(=O)Cc1c(F)cccc1Cl | 88% | 74% | 18%
